{
  "source": "PubChem BioAssay",
  "key": {"[1]": {"assay": "growth inhibition of DIPG glioma cells, dose response, cell-based, SU-DIPG-XVII, MIPE5.0, CellTiter-Glo, qHTS (AID 1347060; cut-off not given, nearly all actives have AC50 up to about 26 µM)", "settings": "SU-DIPG-XVII viability, CellTiter-Glo ATP luminescence"}, "[2]": {"assay": "growth inhibition of DIPG glioma cells, dose response, cell-based, SU-DIPG-XIII, MIPE5.0, CellTiter-Glo, qHTS (AID 1347064; cut-off not given, nearly all actives have AC50 up to about 23 µM)", "settings": "SU-DIPG-XIII viability, CellTiter-Glo ATP luminescence"}, "[3]": {"assay": "viability loss in pontine glioma line – cell-based, SU-DIPG-XXV, MIPE5.0, CellTiter-Glo, qHTS, dose response (AID 1347065; cut-off not given, nearly all actives have AC50 up to about 26 µM;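 also: cells exposed to compound for 48 hours before ATP readout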)", "settings": "CellTiter-Glo ATP luminescence"}, "[4]": {"assay": "SU-DIPG-VI glioma cell viability, MIPE4.0 library, CellTiter-Glo luminescence, qHTS (AID 1347066; cut-off not given, nearly all actives have AC50 up to about 30 µM;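 also: cells exposed to compound for 48 hours before readout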)", "settings": "CellTiter-Glo ATP luminescence"}, "[5]": {"assay": "JHH-DIPG-1 glioma cell viability, MIPE5.0 library, CellTiter-Glo luminescence, qHTS (AID 1347067; cut-off not given, nearly all actives have AC50 up to about 26 µM;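 also: cells exposed to compound for 48 hours before readout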)", "settings": "JHH-DIPG-1 glioma viability, CellTiter-Glo ATP luminescence"}, "[6]": {"assay": "SU-DIPG-XXV glioma cell viability, MIPE5.0 library, qHTS (AID 1347068; cut-off not given, nearly all actives have IC50 up to about 30 µM)"}, "[7]": {"assay": "sensitizers of A549 cells to miR-34 induction, primary screen, imaging, A549 dox-inducible miR-34, nuclei and caspase counts (AID 1347080;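 active = compounds whose cell count with miR-34 switched on is under 0.7 times the count with it off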)", "settings": "A549 miR-34 inducible, Hoechst nuclei count, 48 h"}, "[8]": {"assay": "modifiers of HSF1 nuclear foci, imaging, Selleck Cancer Library (AID 1347162; in the data active = plate-normalised HSF1 focus index below about 0.46)", "settings": "human cells, at 10 µM; SSMD: measured here: HSF1 foci SSMD mean; cell count: measured here: cell number; plate-normalised HSF1 focus index: stronger effect = lower value"}, "[9]": {"assay": "survival rescue of mitochondrial mutant cells in low glucose, primary screen, MELAS cybrids, Rieske KO mouse fibroblasts, CellTiter-Glo (AID 1508586;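 active = mean z-score across replicates of 1.96 or higher in either the MELAS or the Rieske mutant cell line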;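 also: z relative to plate mean and SD of compound and empty wells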)"}, "[10]": {"assay": "ovarian cancer cell viability with rucaparib, profiling panel, oncology-focused library, rucaparib conditional (AID 1508598)", "settings": "patient-derived ovarian cancer cells, CellTiter-Glo viability, 144 h, stronger effect = lower value"}, "[11]": {"assay": "LFS_MB_P medulloblastoma growth inhibition, cell-based, chromothripsis tumors, cisplatin or BGB combos (AID 1671449; in the data active = inhibition above about 80%;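 also: cells exposed for 96 hours; 0% = vehicle DMSO and 100% = killing by high DMSO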)", "settings": "LFS_MB_P medulloblastoma cells"}, "[12]": {"assay": "HDN33 neuroblastoma growth inhibition, cell-based, chromothripsis tumors, cisplatin or BGB combos (AID 1671450; in the data active = inhibition above about 80%;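 also: cells exposed to compound for four days; 0% = vehicle DMSO and 100% = cell killing by high DMSO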)", "settings": "HDN33 neuroblastoma cells, stronger effect = higher value"}},
  "note": "“And” between values parts separate entries of the source, which are not always exact repeats. Equal entries are not always repeated. Inconclusive results are not listed. The source made the active and inactive calls.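 The calls were made as follows, unless noted: active = normalized viability below 100% at a tested concentration; inactive = the rest.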",
  "data": [
    {"compound": "NC(=O)c1ccc(I)c([N+](=O)[O-])c1", "values": [
      {"measurement": "outcome", "setting": "[1]", "result": "inactive"},
      {"measurement": "outcome", "setting": "[2]", "result": "inactive"},
      {"measurement": "outcome", "setting": "[3]", "result": "inactive"},
      {"measurement": "outcome", "setting": "[4]", "result": "inactive"},
      {"measurement": "outcome", "setting": "[5]", "result": "inactive"},
      {"measurement": "outcome", "setting": "[6]", "result": "inactive"},
      {"measurement": "fold change", "setting": "[7]; stronger effect = lower value, cell number ratio, induced over uninduced", "result": "0.861 (inactive)"},
      {"measurement": "fold change", "setting": "[7]; measured here: relative caspase fold change +Dox/-Dox", "result": 0.928},
      {"measurement": "cell count", "setting": "[7]; measured here: total cells with miR-34 induction, stronger effect = lower value", "result": 7270},
      {"measurement": "cell count", "setting": "[7]; measured here: total cells without miR-34 induction", "result": 8450},
      {"measurement": "SSMD", "setting": "[8]", "result": 1.45},
      {"measurement": "cell count", "setting": "[8]", "result": 6730},
      {"measurement": "plate-normalised HSF1 focus index", "setting": "[8]", "result": "1.07 (inactive)"},
      {"measurement": "z-score", "setting": "[9]; MELAS cybrid survival, CellTiter-Glo 48 h, stronger effect = higher value", "result": "-0.444 (inactive)"},
      {"measurement": "z-score", "setting": "[9]; Rieske KO mouse fibroblast survival, CellTiter-Glo 72 h", "result": 0.628},
      {"measurement": "viability", "setting": "[10]; at 0.000305 µM, OCI-C5x cells, with rucaparib 10 µM, 100% = cells with rucaparib alone", "result": "109% (inactive)"},
      {"measurement": "viability", "setting": "[10]; at 0.000305 µM, OCI-C5x cells, without rucaparib", "result": "119% (inactive)"},
      {"measurement": "viability", "setting": "[10]; at 0.000305 µM, OCI-P5x cells, with rucaparib 20 µM, 100% = cells with rucaparib alone", "result": "98.3% (active)"},
      {"measurement": "viability", "setting": "[10]; at 0.000305 µM, OCI-P5x cells, without rucaparib", "result": "94.7% (active)"},
      {"measurement": "viability", "setting": "[10]; at 0.00122 µM, OCI-C5x cells, with rucaparib 10 µM, 100% = cells with rucaparib alone", "result": "110% (inactive)"},
      {"measurement": "viability", "setting": "[10]; at 0.00122 µM, OCI-C5x cells, without rucaparib", "result": "116% (inactive)"},
      {"measurement": "viability", "setting": "[10]; at 0.00122 µM, OCI-P5x cells, with rucaparib 20 µM, 100% = cells with rucaparib alone", "result": "102% (inactive)"},
      {"measurement": "viability", "setting": "[10]; at 0.00122 µM, OCI-P5x cells, without rucaparib", "result": "97.6% (active)"},
      {"measurement": "viability", "setting": "[10]; at 0.00488 µM, OCI-C5x cells, with rucaparib 10 µM, 100% = cells with rucaparib alone", "result": "113% (inactive)"},
      {"measurement": "viability", "setting": "[10]; at 0.00488 µM, OCI-C5x cells, without rucaparib", "result": "127% (inactive)"},
      {"measurement": "viability", "setting": "[10]; at 0.00488 µM, OCI-P5x cells, with rucaparib 20 µM, 100% = cells with rucaparib alone", "result": "101% (inactive)"},
      {"measurement": "viability", "setting": "[10]; at 0.00488 µM, OCI-P5x cells, without rucaparib", "result": "102% (inactive)"},
      {"measurement": "viability", "setting": "[10]; at 0.0195 µM, OCI-C5x cells, with rucaparib 10 µM, 100% = cells with rucaparib alone", "result": "127% (inactive)"},
      {"measurement": "viability", "setting": "[10]; at 0.0195 µM, OCI-C5x cells, without rucaparib", "result": "126% (inactive)"},
      {"measurement": "viability", "setting": "[10]; at 0.0195 µM, OCI-P5x cells, with rucaparib 20 µM, 100% = cells with rucaparib alone", "result": "103% (inactive)"},
      {"measurement": "viability", "setting": "[10]; at 0.0195 µM, OCI-P5x cells, without rucaparib", "result": "95.1% (active)"},
      {"measurement": "viability", "setting": "[10]; at 0.0781 µM, OCI-C5x cells, with rucaparib 10 µM, 100% = cells with rucaparib alone", "result": "119% (inactive)"},
      {"measurement": "viability", "setting": "[10]; at 0.0781 µM, OCI-C5x cells, without rucaparib", "result": "117% (inactive)"},
      {"measurement": "viability", "setting": "[10]; at 0.0781 µM, OCI-P5x cells, with rucaparib 20 µM, 100% = cells with rucaparib alone", "result": "97.2% (active)"},
      {"measurement": "viability", "setting": "[10]; at 0.0781 µM, OCI-P5x cells, without rucaparib", "result": "102% (inactive)"},
      {"measurement": "viability", "setting": "[10]; at 0.313 µM, OCI-C5x cells, with rucaparib 10 µM, 100% = cells with rucaparib alone", "result": "115% (inactive)"},
      {"measurement": "viability", "setting": "[10]; at 0.313 µM, OCI-C5x cells, without rucaparib", "result": "117% (inactive)"},
      {"measurement": "viability", "setting": "[10]; at 0.313 µM, OCI-P5x cells, with rucaparib 20 µM, 100% = cells with rucaparib alone", "result": "101% (inactive)"},
      {"measurement": "viability", "setting": "[10]; at 0.313 µM, OCI-P5x cells, without rucaparib", "result": "88.7% (active)"},
      {"measurement": "viability", "setting": "[10]; at 1.25 µM, OCI-C5x cells, with rucaparib 10 µM, 100% = cells with rucaparib alone", "result": "114% (inactive)"},
      {"measurement": "viability", "setting": "[10]; at 1.25 µM, OCI-C5x cells, without rucaparib", "result": "122% (inactive)"},
      {"measurement": "viability", "setting": "[10]; at 1.25 µM, OCI-P5x cells, with rucaparib 20 µM, 100% = cells with rucaparib alone", "result": "94.9% (active)"},
      {"measurement": "viability", "setting": "[10]; at 1.25 µM, OCI-P5x cells, without rucaparib", "result": "94.9% (active)"},
      {"measurement": "viability", "setting": "[10]; at 5 µM, OCI-C5x cells, with rucaparib 10 µM, 100% = cells with rucaparib alone", "result": "102% (inactive)"},
      {"measurement": "viability", "setting": "[10]; at 5 µM, OCI-C5x cells, without rucaparib", "result": "122% (inactive)"},
      {"measurement": "viability", "setting": "[10]; at 5 µM, OCI-P5x cells, with rucaparib 20 µM, 100% = cells with rucaparib alone", "result": "110% (inactive)"},
      {"measurement": "viability", "setting": "[10]; at 5 µM, OCI-P5x cells, without rucaparib", "result": "91.7% (active)"},
      {"measurement": "inhibition", "setting": "[11]; at 0.5 µM, stronger effect = higher value", "result": "-30.4% (inactive) and -3.77% (inactive)"},
      {"measurement": "inhibition", "setting": "[11]; measured here: combination with BGB IC20, at 0.005 µM", "result": "11.8% and -4.71%"},
      {"measurement": "inhibition", "setting": "[11]; measured here: combination with BGB IC40, at 0.005 µM", "result": "-7.86% and -37.5%"},
      {"measurement": "inhibition", "setting": "[11]; measured here: combination with BGB IC40, at 0.05 µM", "result": "5% and -21.1%"},
      {"measurement": "inhibition", "setting": "[11]; measured here: combination with cisplatin, at 0.5 µM, stronger effect = higher value", "result": "-54.2% and -27.9%"},
      {"measurement": "inhibition", "setting": "[11]; measured here: combination with cisplatin, at 5 µM, stronger effect = higher value", "result": "-10.7% and -15.7%"},
      {"measurement": "inhibition", "setting": "[12]; BGB combo, at 5 µM", "result": "13.3% and -25.3%"},
      {"measurement": "inhibition", "setting": "[12]; at 0.5 µM", "result": "0.82% (inactive) and -18.3% (inactive)"},
      {"measurement": "inhibition", "setting": "[12]; cisplatin combo, at 5 µM", "result": "6.61% and -13.4%"},
      {"measurement": "inhibition", "setting": "[12]; measured here: with BGB IC20 combination, at 0.5 µM", "result": "-4.77% and -10.4%"}
    ]}
  ]
}
